Shown is part of a subset that was picked to be rich in hits.
ST2 inh: inhibitors of human ST2 (IL1RL1) binding to IL-33; Q01638; AlphaLISA ST2-Fc/biotin-IL-33 interaction, 1 h; inhibition, % for hits at 17 µM; actives 2.3% (n = 78,000); in the data active = inhibition above about 30%
Target sequence (Q01638 whole entry, looked up): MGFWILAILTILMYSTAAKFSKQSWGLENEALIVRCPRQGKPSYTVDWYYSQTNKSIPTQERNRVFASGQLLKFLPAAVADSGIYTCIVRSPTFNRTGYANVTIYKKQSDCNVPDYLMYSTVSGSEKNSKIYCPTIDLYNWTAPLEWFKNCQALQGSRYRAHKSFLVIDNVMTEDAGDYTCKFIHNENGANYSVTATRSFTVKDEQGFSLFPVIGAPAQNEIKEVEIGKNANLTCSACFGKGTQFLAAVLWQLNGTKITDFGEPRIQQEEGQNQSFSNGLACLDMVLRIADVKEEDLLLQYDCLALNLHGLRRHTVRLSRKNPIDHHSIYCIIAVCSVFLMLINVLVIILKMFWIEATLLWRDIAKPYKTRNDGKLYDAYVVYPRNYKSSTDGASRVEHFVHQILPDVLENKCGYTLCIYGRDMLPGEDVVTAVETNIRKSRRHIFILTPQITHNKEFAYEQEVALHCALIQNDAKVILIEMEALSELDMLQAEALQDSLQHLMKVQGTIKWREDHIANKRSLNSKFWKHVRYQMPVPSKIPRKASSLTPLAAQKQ
Numbers without * were called inactive; i = inactive; ! = not confirmed by another sample.

SMILES	ST2 inh
O=C(CN1C(=O)/C(=C\c2ccc(Cl)cc2)Sc2ccccc21)N1CCOCC1	i
O=C(O)c1ccc(C(=O)O)c(-c2ccccc2)c1	i
Cc1ccc(Nc2cc(C)nc(N3CCN(S(=O)(=O)c4ccc(C)cc4)CC3)n2)cc1	i
O=C(C(Cl)Cl)N1CCN(c2ccc([N+](=O)[O-])cc2)CC1	i
Cc1ccc(N2CSC3=C(C#N)C(c4ccccc4Cl)CC(=O)N3C2)cc1 (configuration not stated)	i
O=C(NCc1cccnc1)c1cc(F)c(F)cc1Cl	i
Cc1[nH]c(=O)[nH]c(=O)c1S(=O)(=O)NCc1ccncc1	i
CC(C)CCN1CCNC(=O)C1CC(=O)NC1CCN(c2ccccc2)CC1 (configuration not stated)	i
COc1ccc(OC)c(NC(=O)C2CCN(S(=O)(=O)c3cccnc3)CC2)c1	i
CCc1ccc(S(=O)(=O)N2CCN(c3nc(C)cc(Nc4ccc(C)cc4)n3)CC2)cc1	i
O=C(COc1ccc(Cl)cc1)Nc1nc2ccc3ccccc3c2s1	i
O=C(O)C[C@@H]1CCN(C(=O)c2ccccc2)C[C@@H]1CCN1CCN(c2cccc(C(F)(F)F)c2)CC1	i
Oc1oc(-c2ccc(Cl)cc2)nc1C=Nc1ccccc1Cl	i
Cc1cccc(NC(=O)C(C)N(c2ccccc2)S(C)(=O)=O)c1 (configuration not stated)	i
COc1cc(/C=C(\C#N)c2nc3ccc(C)cc3[nH]2)cc(OC)c1O	34%*
CC(C)NC(=O)[C@@]12CC[C@](C)(C(=O)C1)C2(C)C	i
Cn1ncc(Cl)c1C(=O)NCc1ccc2[nH]c3c(c2c1)CCCCC3	i
CC(=O)NC(=O)c1cc2cc(Br)ccc2oc1=Nc1cccc(F)c1	i
O=[N+]([O-])c1ccc(C2Nc3c(cccc3C(F)(F)F)C3C=CCC32)cc1 (configuration not stated)	i
O=C1CC(N2CCOCC2)C(=O)N1c1cccc(Cl)c1 (configuration not stated)	i
COc1nc(N(C)C)nc(N(C)C)n1	i
N#CSc1ccc(NC2(c3ccccc3)C(=O)c3ccccc3C2=O)cc1	34%*
O=[N+]([O-])c1ccc(Sc2c(-c3ccccc3)nc3sccn23)cc1	32%*
Cc1ccc(NCC(O)COc2ccccc2)cc1C (configuration not stated)	35%*
COc1ccc(N/C=C(/c2cc(O)ccc2O)[N+](=O)[O-])cc1	45%*
SMILES	ST2 inh
COc1cc(/C=C2\C(=O)N(c3ccc(Cl)c(C(=O)O)c3)N=C2C)cc(OC)c1OC	56%*
COc1cc(Br)c(/C=C2\C(=O)N(c3ccccc3)N=C2C)cc1OC	i
CCN(CC)C(=O)CSc1nc2c(cc1C#N)CCCCC2	i
CC(=O)N1N=C(c2ccc(Cl)cc2)OC1(C)C	i
CC(C)c1nc2ccccc2n1CC(O)COc1cccc2ccccc12 (configuration not stated)	i
CCCOc1ccc(N2C(=O)[C@@H]3[C@H](C2=O)[C@H]2C=C[C@@H]3O2)cc1	i
Cn1c(=O)cc2c3c(c(Nc4ccccc4)ccc31)C(=O)c1ccccc1-2	40%*
COc1ccc(-c2cc(C[C@H]3CNCC[C@H]3CC(=O)N3CCN(C(C)=O)CC3)no2)cc1	i
CCCc1cc(NCC2CNCCOC2)nc(C)n1 (configuration not stated)	i
CCSc1nc2c(c(=O)n1-c1ccc(C)cc1)SCC2	33%*!
COc1ccc(Br)cc1/C=C1\N=C(c2ccc(OC)c([N+](=O)[O-])c2)OC1=O	i
COc1ccc(C2C3=C(CC(C)(C)CC3=O)Nc3nc(SCc4ccccc4)nn32)cc1 (configuration not stated)	i
Cc1ccc(-c2csc(/C(C#N)=C\c3ccc(C)o3)n2)cc1	51%*
N#CCCNc1ccccc1C(=O)O	i
COc1ccc2oc(=O)c(NC(=O)/C=C/c3ccccc3)cc2c1	i
CCn1c(C(=O)O)c(CC(=O)N2CCN(c3ccccc3)CC2)c2ccccc21	i
Cc1nnc([C@H]2CCN(Cc3cccc(C#N)c3)C2)o1	i
Cc1cccn2c(=O)c3cc(C(=O)Nc4ccc(F)c(F)c4)sc3nc12	i
CC(C)c1ccc(C(=O)CSc2ncn[nH]2)cc1	30%*
COC(=O)[C@@H]1Cc2ncn(Cc3ccc(Cl)cc3)c2CN1S(C)(=O)=O	i
COc1ccc(N/C=C(\C#N)c2nc(-c3cc4cc([N+](=O)[O-])ccc4oc3=O)cs2)c(OC)c1	i

Bioassay records deposited in PubChem BioAssay by Paczesny and Yang Labs, IUPUI and University of Michigan.
